{"source": "PubChem BioAssay AID2401", "about": "(Southern Research Specialized Biocontainment Screening …, 2010)", "note": "The whole screen tested about 2,200 compounds, of which about 530 (24%) were called active.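 The calls were made as follows: active = inhibition above a set limit at one or more concentrations of the dose series; inactive = inhibition under that limit at every dose.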 A selection follows. Entries with a potency or affinity are not part of this list.", "data": [{"assay": "S. Typhimurium nonspecific reporter signal inhibition – Salmonella Typhimurium, GFP fluorescence, counter-screen for PhoP regulon inhibitor project, dose response (AID 2401);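 also: S. typhimurium with Mg-insensitive nmpC-GFP reporter grown at 10 µM Mg2+; drop in reporter fluorescence reflects general culture growth inhibition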", "conditions": "4 h; series mostly up to 150 µM; inhibition: at the top concentration", "values": [{"compound": "O=C(Cc1n[nH]c(=O)c2ccccc12)OCC(=O)c1ccc2c(c1)OCCO2", "inhibition": "21.7% (inactive)"}, {"compound": "c1ccc(Cc2nnc(-c3ccccc3)o2)cc1", "inhibition": "-23.2% (inactive)"}, {"compound": "Oc1ccccc1CN1CCCN(Cc2ccccc2O)C1", "inhibition": "-20.8% (inactive)"}, {"compound": "COc1ccc(NC(=O)CN2CCCCC2)c([N+](=O)[O-])c1", "inhibition": "-10.1% (inactive)"}, {"compound": "CC(C)Cc1oc(C(=O)O)cc1CN1CCOCC1", "inhibition": "3.36% (inactive)"}, {"compound": "CC(C)(C)c1ccc(C(=O)NC(=S)NCc2cccnc2)cc1", "inhibition": "-17.4% (inactive)"}, {"compound": "O=C(Nc1nc2cc3c(cc2s1)OCO3)C1=COCCO1", "inhibition": "-4.16% (inactive)"}, {"compound": "CCOc1ccc(CSC(CC(=O)O)C(=O)O)cc1", "note": "(stereo unspecified)", "inhibition": "-4.91% (inactive)"}, {"compound": "O=C(CSc1ncnc2ccccc12)Nc1cc(S(=O)(=O)N2CCCCC2)ccc1Cl", "inhibition": "19.2% (inactive)"}, {"compound": "Cc1ccc(CCNC(=O)C2CCN(S(=O)(=O)N3CCCC3)CC2)cc1", "inhibition": "-28.9% (inactive)"}, {"compound": "COc1ccc(C(=O)Oc2c(CN3CCOCC3)cc(Cl)c3cccnc23)cc1", "inhibition": "-5.79% (inactive)"}, {"compound": "COc1ccc(CCNC(=O)c2ccc(CN3CCOCC3)cc2)cc1", "inhibition": "15.6% (inactive)"}, {"compound": "N#Cc1ccc(COC(=O)c2ccc3c(=O)[nH]c(CN4CCOCC4)nc3c2)cc1", "inhibition": "-22.3% (inactive)"}, {"compound": "COc1ccc(CN2CCOCC2)cc1Br", "inhibition": "-7.96% (inactive)"}, {"compound": "COc1ccc(C2C(C(=O)c3cccs3)=C(O)C(=O)N2c2nnc(C)s2)cc1OC", "note": "(stereo unspecified)", "inhibition": "-21.4% (inactive)"}, {"compound": "CCC(CC)C(=O)Nc1cccc(C(=O)N2CCCC2)c1", "inhibition": "-16.5% (inactive)"}, {"compound": "c1ccn2c(CNc3ncnc4sccc34)nnc2c1", "inhibition": "-28% (inactive)"}, {"compound": "Cc1cc(C)c2cc(CN(Cc3cccnc3)C(=O)c3ccc(F)cc3)c(Cl)nc2c1", "inhibition": "-19.2% (inactive)"}, {"compound": "c1ccc(C2(CNc3ccccn3)CCCC2)cc1", "inhibition": "0.11% (inactive)"}, {"compound": "O=c1[nH]c(CSc2ncc(-c3ccc(F)cc3)n2Cc2ccco2)nc2ccccc12", "inhibition": "-10.5% (inactive)"}, {"compound": "CC(C)(C)C1CCC2(CC1)Nc1cccc3cccc(c13)N2", "inhibition": "15.8% (inactive)"}, {"compound": "CCn1c2ccccc2c2cc(NC(=O)C(C)Oc3ccccc3)ccc21", "note": "(stereo unspecified)", "inhibition": "-20% (inactive)"}, {"compound": "COc1cccc(N(C(=O)c2ccco2)c2nc(-c3sc(NC(=O)c4ccco4)nc3C)cs2)c1", "inhibition": "25.6% (inactive)"}, {"compound": "Cc1ccc(Nc2nc(N)nc(CC#N)n2)cc1", "inhibition": "-12.2% (inactive)"}, {"compound": "CCCCCC(=O)Nc1ccc2ccccc2c1", "inhibition": "-15.9% (inactive)"}, {"compound": "C/C(CC(=O)Nc1ccc(Cl)c(C(F)(F)F)c1)=N\\NC(=O)c1cccc(O)c1", "inhibition": "7.3% (inactive)"}, {"compound": "CC1CC(C)CN(CCCNC(=O)C2CCC(=O)N2C2CCCC2)C1", "note": "(stereo unspecified)", "inhibition": "-29.9% (inactive)"}, {"compound": "Cc1ccc(NC2CC(=O)N(Cc3ccccc3)C2=O)cc1", "note": "(stereo unspecified)", "inhibition": "-22.2% (inactive)"}, {"compound": "Cc1ccc(-n2nc(-c3ccc(N)cc3)cc2N)cc1", "inhibition": "8.99% (inactive)"}, {"compound": "CC(C)=CCN1CCN(Cc2ccoc2)CC1CCO", "note": "(stereo unspecified)", "inhibition": "-13.7% (inactive)"}, {"compound": "O=C(CCCN1Cc2ccccc2C1)c1ccc(F)cc1", "inhibition": "2.23% (inactive)"}, {"compound": "CCOc1ccc(/C=C/C(=O)Nc2ccc(OC)cc2[N+](=O)[O-])cc1", "inhibition": "-20.8% (inactive)"}, {"compound": "O=C(CSc1nc2ccccc2[nH]1)Nc1ccc(F)c(F)c1", "inhibition": "5.43% (inactive)"}, {"compound": "O=C(CNc1ccccc1)Nc1ccc(F)cc1", "inhibition": "16.5% (inactive)"}, {"compound": "COc1ccc(NC(=O)ON=C2c3ccccc3-c3ccccc32)cc1", "inhibition": "12.5% (inactive)"}, {"compound": "Cc1ccc(-c2cc(-c3ccc(Cl)cc3)c(C#N)c(N)n2)o1", "inhibition": "2.62% (inactive)"}, {"compound": "O=C1CCc2cc(S(=O)(=O)N3CCN(c4cccc(Cl)c4)CC3)ccc2N1", "inhibition": "-14.1% (inactive)"}, {"compound": "Cc1ccc(NC(NC(=O)c2ccccn2)C(Cl)(Cl)Cl)cc1", "note": "(stereo unspecified)", "inhibition": "-10.7% (inactive)"}, {"compound": "CCNC(=S)NNC(=O)c1ccc(OC(F)F)cc1", "inhibition": "-1.1% (inactive)"}, {"compound": "COC(=O)CCC(=O)Nc1ccc(Cl)c(Cl)c1", "inhibition": "21.1% (inactive)"}, {"compound": "S=C(Nc1ccc(Cl)c(Cl)c1)N1CCOCC1", "inhibition": "-1.89% (inactive)"}, {"compound": "CCN(C(=O)COc1cc(=O)n(CC)c2ccccc12)c1cccc(Cl)c1", "inhibition": "-6.53% (inactive)"}, {"compound": "O=C(c1ccc(Oc2ccccc2)cc1)c1nc2c(n1O)CCCC2", "inhibition": "14.3% (inactive)"}, {"compound": "CC(C)(C)c1cc2cccnc2n1Cc1cccc(Cl)c1", "inhibition": "-26.7% (inactive)"}, {"compound": "Nc1ncncc1-c1ccc([N+](=O)[O-])cc1", "inhibition": "36.5% (inactive)"}, {"compound": "O=C(Cn1ncc2c(=O)oc3ccccc3c21)N1CCN(c2ccccn2)CC1", "inhibition": "-15.8% (inactive)"}, {"compound": "O=C1CC(SCc2nc3ccccc3[nH]2)C(=O)N1c1ccc(Cl)cc1", "note": "(stereo unspecified)", "inhibition": "-18.6% (inactive)"}, {"compound": "Cc1ccc(C(=O)CSC2=C(C#N)C(c3ccco3)CC(=O)N2)c(C)c1", "note": "(stereo unspecified)", "inhibition": "-15.7% (inactive)"}, {"compound": "O=c1cc(-c2ccc([N+](=O)[O-])cc2)nc2cc(-c3ccc(Cl)cc3)[nH]n12", "inhibition": "-32% (inactive)"}, {"compound": "Cc1ccc2cccc(Oc3ncnc4scc(-c5ccccc5)c34)c2n1", "inhibition": "-17.1% (inactive)"}, {"compound": "CN1c2ccccc2C(=O)NC1c1ccc([N+](=O)[O-])s1", "note": "(stereo unspecified)", "inhibition": "-3.11% (inactive)"}, {"compound": "NC(CSC12CC3CC(CC(C3)C1)C2)C(=O)O", "note": "(stereo unspecified)", "inhibition": "-19.5% (inactive)"}, {"compound": "Cc1cc(-c2nnc(-c3ccccc3)c(-c3ccccc3)n2)c(C)o1", "inhibition": "-11.2% (inactive)"}, {"compound": "O=C(N/N=C/c1ccco1)c1cccc(S(=O)(=O)Nc2ccccc2Cl)c1", "inhibition": "-10.1% (inactive)"}, {"compound": "CCN(CC)S(=O)(=O)c1cccc(C(=O)NC(Cc2c[nH]c3ccccc23)c2nnc3n2CCC3)c1", "note": "(stereo unspecified)", "inhibition": "-14.8% (inactive)"}, {"compound": "CCn1c2ccccc2c2cc(/C=N/NC(=O)c3ccccc3)ccc21", "inhibition": "6.74% (inactive)"}]}]}
